Compounds with a hit are over-represented: about 3.5% of the library has one in this group of screens.
PPC-1+TRAIL kill – kills PPC-1 cancer cells in the presence of TRAIL. PPC-1 cells + TRAIL, ATPLite viability luminescence. cell killing (% activity), % at 4 µM or 5 µM. 220,000 compounds, 0.41% hits. AID 1443;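 active = cell killing above 50% in the first pass at 4 µM, then a duplicate retest at 5 µM averaging 50% or more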;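 also: plate controls were cells with TRAIL plus DMSO for no effect and medium-only wells lacking cells for full effect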
Platelet DG rel – platelet dense granule release activity; human platelet-rich plasma, SFLLRN dense granule ATP release, luminescence; inhibition, %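 (compounds screened at 7.5 µM in platelet-rich plasma)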; 300,000 compounds, 0.22% hits;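 active = mean replicate score, as percent of positive control, at or above 50; inconclusive = mean below 50 but at least one replicate at or above 50; inactive = mean and every replicate below 50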
TWEAK Fn14 block – TWEAK-Fn14 signaling inhibition | TWEAK-stimulated Fn14 reporter cells, luciferase luminescence, 8 h | inhibition, % at 10 µM | 360,000 compounds, 2% hits; in the data active = inhibition above about 50%
TROY signal inh – blocks TROY-dependent signaling in reporter cells; Q293 LMP1-TROYcd NF-kB luciferase reporter, 4 h; inhibition, % at 10 µM; 360,000 compounds, 0.98% hits; AID 1347056;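 active = compounds whose plate-normalised and pattern-corrected inhibition of the luciferase reporter signal at the single screening dose is 50% or more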
HSP90 refold inh – inhibitors of HSP90 luciferase refolding in rabbit reticulocyte lysate; luciferase refolding luminescence, 3 h; inhibition, % at 5.6 µM; 290,000 compounds, 0.91% hits; AID 1789;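 active = inhibition above the screen-wide mean plus 3 SD, computed separately per campaign, cut at about 16% in these data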;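 also: 0% = DMSO wells and 100% = 60 µM geldanamycin wells; inhibitors lower the luminescence because luciferase stays unfolded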
TRAIL sens C8 – caspase-8 TRAIL sensitization. NB7+C8 cells + TRAIL, ATPlite viability luminescence. inhibition (viability loss, TRAIL sensitization), % at 10 µM. 360,000 compounds, 1% hits. AID 624354;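 active = compounds causing at least 50% loss of cell viability in the single-dose screen, relative to plate controls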
* = called active by the depositor; ? = inconclusive; . = no result given.

SMILES	PPC-1+TRAIL kill	Platelet DG rel	TWEAK Fn14 block	TROY signal inh	HSP90 refold inh	TRAIL sens C8
C(=Nc1ccccc1)c1ccc[nH]1	.	.	17	-18	.	-8
CCN(CC)c1ccc(C2NC(=O)c3ccccc3N2)cc1 (centres undefined)	.	.	95*	77*	.	92*
O=C(Nc1ccc(N2CCN(c3ncccc3C(F)(F)F)CC2)nc1)c1cccs1	20	-5	96*	82*	5	34
O=c1[nH]c(Nc2ccc(F)cc2)cc2ccccc12	22	10	0	-21	16*	2
CN1CCN(c2ccccc2NC(=O)Cc2cn(C)c3ccccc23)CC1	14	21	-15	9	-1	36
Nc1ccc(Cn2ccc3c4c(N)nc(N)nc4ccc32)cc1	.	.	-57	4	.	74*
COc1ccccc1N1CCN(C(=O)CN2C(=O)c3ccccc3S2(=O)=O)CC1	0	0	-8	-33	0	-16
Cc1ccc(Sc2ccc(/C=C3/C(=O)NN(c4ccccc4)C3=O)o2)cc1	1	3	89*	-12	2	0
COc1cccc2c1OC1(N3CCOCC3)CCCCC1C2C[N+](=O)[O-] (centres undefined)	.	.	-4	-10	.	3
N#Cc1ccsc1NC(=O)CSc1ncnc2ccccc12	-17	9	1	56*	3	11
CCOc1ncccc1C(=O)OCC(=O)Nc1ccc(-c2nc3ccc(C)cc3s2)cc1	38	-9	10	-49	0	75*
O=C(NCc1ccccc1)C1CCCN(C(=O)NCc2ccccc2)C1 (centres undefined)	.	4	0	5	-4	-14
COc1ccc(C)cc1NC(=O)C1COc2ccccc2O1 (centres undefined)	1	-1	4	-57	-4	-8
CN(C)S(=O)(=O)c1ccc(NC(=O)c2ccccn2)cc1	17	8	16	-7	4	6
COc1ccc(N(C(=O)c2ccncc2)S(=O)(=O)c2ccc3c4c(cccc24)C(=O)N3C)cc1	16	0	34	64*	3	3
CCCCCC(=O)N1C[C@H](n2cc(COC(=O)c3ccccc3)nn2)[C@@H](O)C[C@@H]1c1ccc(Cl)cc1	.	.	43	14	.	58*
CCOc1ccc(NS(=O)(=O)c2cc(C(=O)N3CCCC3)ccc2Cl)cc1	.	3	-13	12	.	-5
O=C(CCCN1C(=O)/C(=C/c2ccccc2Cl)SC1=S)NNC(=O)c1ccc(Cl)cc1Cl	9	53*	17	37	3	15
O=C(CSc1nnc(-c2ccc(C(F)(F)F)cn2)o1)Nc1cccc(Cl)c1	22	5	-31	-31	4	10
COc1ccc(NC2=Nc3ccccc3N3C2=Nc2c(c(C)nn2-c2ccc(C)cc2)C3c2cccnc2)cc1 (centres undefined)	11	18	-4	9	-4	-7
CC1=C(C(=O)Nc2ccc(C(=O)NCCCN3CCCCC3)cc2)SCCO1	.	-6	-1	6	-7	1
Cc1ccccc1NC(=O)C(=Cc1ccc(C(=O)O)cc1)C(=O)Nc1ccccc1C	-4	7	78*	16	5	9
CC(=O)c1ccc(N2CCN(C(=O)c3cc(-c4ccncc4)nc4ccc(Cl)cc34)CC2)cc1	.	3	-3	10	0	3
COc1cccc(-c2cnc3c(NC=O)cc(-c4cccc(NC(C)=O)c4)cn23)c1	.	.	30	61*	.	15
CC1=C(C(=O)N(C(C)C)C(C)C)CC(CC(=O)NCCN2CCOCC2)C(=O)N1Cc1ccccc1 (centres undefined)	.	.	8	-3	.	3
SMILES	PPC-1+TRAIL kill	Platelet DG rel	TWEAK Fn14 block	TROY signal inh	HSP90 refold inh	TRAIL sens C8
N#Cc1cccc2c1-c1ccccc1/C2=N/NC(N)=S	.	3	-64	1	6	-5
c1ccc2c(c1)CC(CN1CCNCC1)O2 (centres undefined)	.	2	6	0	-3	-7
O=S(=O)(Cc1cc(Cl)nc(-c2ccncc2)n1)c1ccccc1	6	7	-16	51*	3	1
Cc1cc(C)c(NC(=O)Cn2c(=O)c3cccn3c3ccccc32)c(C)c1	.	-13	-6	-4	0	-5
Cc1ccc(S(=O)(=O)N(C)c2ccc(OCC(=O)Nc3nc4ccccc4s3)cc2)cc1	-1	-1	70*	24	1	31
COc1ccc(OC)c(/C=C/C(=O)N2C(=O)c3cccc(N)c3C2=O)c1	16	10	100*	-7	-2	-10
Cc1ccc2c(COC(=O)c3ccccc3F)cc(=O)oc2c1	.	0	63*	24	-3	6
Cc1c2ccncc2cc2c1[nH]c1ccccc12	.	.	43	15	.	9
Cn1nc(-c2ccc(N3CCOCC3)c(NS(=O)(=O)c3ccc(Cl)cc3)c2)c2ccccc2c1=O	8	.	61*	.	0	-2
NNC(=O)c1ccccc1CO	.	-2	.	.	.	.
OCCCNc1cc(-c2ccnc(Nc3cccc(Cl)c3)n2)ccn1	50	4	97*	59*	.	33
NC(=S)NN=C(c1ccc(F)cc1)C1CC1	.	.	10	-2	.	-13
COc1ccc(C)c2sc(=NC(=O)c3ccccc3)n(C)c12	-3	8	-15	-32	-4	-8
O=C(CCS(=O)(=O)c1ccccc1)NNC(=O)COc1ccc(F)cc1	.	.	0	-16	.	-2
CCC(C)(C)NC(=O)C(c1ccc(OC)cc1)N(C(=O)CCC(=O)Nc1cc(C)on1)c1ccc(OC)c(OC)c1 (centres undefined)	.	0	22	-7	2	0
O=C(NCc1ccc(F)cc1)C(=O)NCC1OCCN1S(=O)(=O)c1cc(F)ccc1F (centres undefined)	.	.	3	7	.	-8
CC1(c2nnnn2-c2ccc3c(c2)OCCO3)CCC(=O)N1Cc1cccnc1 (centres undefined)	.	.	79*	57*	.	-4
COc1ccc(/C=N/NC(=O)c2ccn[nH]2)cc1COc1ccc([N+](=O)[O-])c(C)c1	6	4	18	2	1	-6
O=C(COC(=O)C1CC2C=CC1C2)Nc1ccccc1[N+](=O)[O-] (centres undefined)	.	.	-17	-15	.	-12
COc1ccc([N+](=O)[O-])cc1NC(=O)C(C)c1ccccc1 (centres undefined)	9	7	-2	13	3	0
CCOC(=O)[C@H]1[C@H]2COc3ccc(C)cc3[C@@H]2N2C(=O)CN(Cc3ccco3)C(=O)[C@@]12C	.	.	6	-8	.	-7
CC(=O)OCCCNc1cc(Sc2ccc(Cl)cc2)c2nonc2c1[N+](=O)[O-]	0	17	79*	51*	-5	37
Cc1csc(CNc2ncnc3ccc(-c4ccoc4)cc23)c1	.	.	90*	54*	.	3
N/C(=N\OC(=O)c1cccc(Cl)c1)c1cccnc1	21	8	-14	-45	-1	64*
